Assay results taken from paper PMC12820563, “FoxP3 forms a head-to-head dimer in vivo and stabilizes its multimerization on adjacent microsatellites”.
Over roughly 16,000 sequences, “rpm ratio (pull-down/input)” has its median near 0.94; the highest 2% begin near 1.7. This excerpt belongs to a sample that is enriched for the highest values.

What follows are sequences tested against T1, MBP-FoxP1dN (Mus musculus, UniProt P58462 326-579) (assay: PD-seq (MBP pull-down with sequencing); 20 mM Tris-HCl pH 7.5, 100 mM NaCl, 1.5 mM MgCl2, 0.4 uM protein, 0.1 uM dsDNA library, 30 min, room temperature, amylose pull-down; high values mean tight binding). Conditions: protein: recombinant; tags: His6-MBP; chain copies: 2; dsDNA, one strand shown.
T1 sequence: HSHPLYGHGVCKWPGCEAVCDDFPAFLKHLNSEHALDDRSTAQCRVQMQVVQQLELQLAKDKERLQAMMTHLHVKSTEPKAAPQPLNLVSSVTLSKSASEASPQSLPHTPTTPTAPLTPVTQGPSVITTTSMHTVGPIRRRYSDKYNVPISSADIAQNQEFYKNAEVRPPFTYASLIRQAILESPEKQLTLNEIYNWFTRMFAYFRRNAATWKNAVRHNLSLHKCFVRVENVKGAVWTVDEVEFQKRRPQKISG
In short: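 Binding is reads-per-million enrichment of pull-down over input, with replicates pooled. It comes from 30 min room-temperature incubation in Tris pH 7.5 buffer with NaCl and MgCl2 of 0.4 µM His6-MBP-tagged, N-terminally truncated mouse FoxP3 or FoxP1 fragment from E. coli with 0.1 µM Klenow-filled degenerate double-stranded DNA library, followed by amylose resin capture, three washes and Illumina sequencing of the released DNA.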
“GATGATTGTTCTCCCAGCTGATGAATTGATTGTATCGAGTAAACAAATTTTCCTAATCTTTCTGTTCAAGCGCCATCTAC” was tested, and the binding signal was 1.54 RPM ratio (pull-down/input).
With “GATGATTGTTCTCCCAGCTGATGAATTCGCGTATTCGAGTAAACAAATTTTCCTAATCTTTCTGTTCAAGCGCCATCTAC” the binding signal was 0.979 RPM ratio (pull-down/input).
“GATGATTGTTCTCCCAGCTGATGAATTGTTTAGTTCGAGTAAACAAATTTTCCTAATCTTTCTGTTCAAGCGCCATCTAC” was tested, and the binding signal was 1.94 RPM ratio (pull-down/input).
With “GATGATTGTTCTCCCAGCTGATGAATTTAGGCTATCGAGTAAACAAATTTTCCTAATCTTTCTGTTCAAGCGCCATCTAC” the binding signal was 0.955 RPM ratio (pull-down/input).
With “GATGATTGTTCTCCCAGCTGATGAATTAATCTAATCGAGTAAACAAATTTTCCTAATCTTTCTGTTCAAGCGCCATCTAC” the binding signal was 1.1 RPM ratio (pull-down/input).
With “GATGATTGTTCTCCCAGCTGATGAATTATTATTCTCGAGTAAACAAATTTTCCTAATCTTTCTGTTCAAGCGCCATCTAC” the binding signal was 1.45 RPM ratio (pull-down/input).
With “GATGATTGTTCTCCCAGCTGATGAATTCTCTCCCTCGAGTAAACAAATTTTCCTAATCTTTCTGTTCAAGCGCCATCTAC” the binding signal was 0.835 RPM ratio (pull-down/input).
In the case of “GATGATTGTTCTCCCAGCTGATGAATTGTTGTGTTCGAGTAAACAAATTTTCCTAATCTTTCTGTTCAAGCGCCATCTAC”, the binding signal is reported as 2.57 RPM ratio (pull-down/input).
In the case of “GATGATTGTTCTCCCAGCTGATGAATTGACAACATCGAGTAAACAAATTTTCCTAATCTTTCTGTTCAAGCGCCATCTAC”, the binding signal is reported as 2.29 RPM ratio (pull-down/input).
With “GATGATTGTTCTCCCAGCTGATGAATTTATGATGTCGAGTAAACAAATTTTCCTAATCTTTCTGTTCAAGCGCCATCTAC” the binding signal was 1.51 RPM ratio (pull-down/input).
For “GATGATTGTTCTCCCAGCTGATGAATTGCTATTGTCGAGTAAACAAATTTTCCTAATCTTTCTGTTCAAGCGCCATCTAC”, the binding signal was 2.28 RPM ratio (pull-down/input).
In the case of “GATGATTGTTCTCCCAGCTGATGAATTTCTAATCTCGAGTAAACAAATTTTCCTAATCTTTCTGTTCAAGCGCCATCTAC”, the binding signal is reported as 0.82 RPM ratio (pull-down/input).
“GATGATTGTTCTCCCAGCTGATGAATTGTTTTTTTCGAGTAAACAAATTTTCCTAATCTTTCTGTTCAAGCGCCATCTAC” was tested, and the binding signal was 2.25 RPM ratio (pull-down/input).
In the case of “GATGATTGTTCTCCCAGCTGATGAATTGAATGGCTCGAGTAAACAAATTTTCCTAATCTTTCTGTTCAAGCGCCATCTAC”, the binding signal is reported as 0.823 RPM ratio (pull-down/input).
In the case of “GATGATTGTTCTCCCAGCTGATGAATTTTATTTATCGAGTAAACAAATTTTCCTAATCTTTCTGTTCAAGCGCCATCTAC”, the binding signal is reported as 2.95 RPM ratio (pull-down/input).
For “GATGATTGTTCTCCCAGCTGATGAATTATATTTATCGAGTAAACAAATTTTCCTAATCTTTCTGTTCAAGCGCCATCTAC”, the binding signal was 2.43 RPM ratio (pull-down/input).
“GATGATTGTTCTCCCAGCTGATGAATTTCAAATTTCGAGTAAACAAATTTTCCTAATCTTTCTGTTCAAGCGCCATCTAC” was tested, and the binding signal was 0.846 RPM ratio (pull-down/input).
“GATGATTGTTCTCCCAGCTGATGAATTATCGTGTTCGAGTAAACAAATTTTCCTAATCTTTCTGTTCAAGCGCCATCTAC” was tested, and the binding signal was 1.08 RPM ratio (pull-down/input).
“GATGATTGTTCTCCCAGCTGATGAATTGTTGTTATCGAGTAAACAAATTTTCCTAATCTTTCTGTTCAAGCGCCATCTAC” was tested, and the binding signal was 2.91 RPM ratio (pull-down/input).
For “GATGATTGTTCTCCCAGCTGATGAATTCTACACATCGAGTAAACAAATTTTCCTAATCTTTCTGTTCAAGCGCCATCTAC”, the binding signal was 1.06 RPM ratio (pull-down/input).
In the case of “GATGATTGTTCTCCCAGCTGATGAATTCAGAAACTCGAGTAAACAAATTTTCCTAATCTTTCTGTTCAAGCGCCATCTAC”, the binding signal is reported as 0.844 RPM ratio (pull-down/input).
With “GATGATTGTTCTCCCAGCTGATGAATTTCAGCTGTCGAGTAAACAAATTTTCCTAATCTTTCTGTTCAAGCGCCATCTAC” the binding signal was 0.889 RPM ratio (pull-down/input).
In the case of “GATGATTGTTCTCCCAGCTGATGAATTTTGCATTTCGAGTAAACAAATTTTCCTAATCTTTCTGTTCAAGCGCCATCTAC”, the binding signal is reported as 1.29 RPM ratio (pull-down/input).
For “GATGATTGTTCTCCCAGCTGATGAATTTTCTGTATCGAGTAAACAAATTTTCCTAATCTTTCTGTTCAAGCGCCATCTAC”, the binding signal was 1.08 RPM ratio (pull-down/input).
For “GATGATTGTTCTCCCAGCTGATGAATTGCCAATGTCGAGTAAACAAATTTTCCTAATCTTTCTGTTCAAGCGCCATCTAC”, the binding signal was 0.943 RPM ratio (pull-down/input).
For “GATGATTGTTCTCCCAGCTGATGAATTCCTTGTGTCGAGTAAACAAATTTTCCTAATCTTTCTGTTCAAGCGCCATCTAC”, the binding signal was 0.961 RPM ratio (pull-down/input).
“GATGATTGTTCTCCCAGCTGATGAATTTCTTGGGTCGAGTAAACAAATTTTCCTAATCTTTCTGTTCAAGCGCCATCTAC” was tested, and the binding signal was 0.716 RPM ratio (pull-down/input).
For “GATGATTGTTCTCCCAGCTGATGAATTGATCTTCTCGAGTAAACAAATTTTCCTAATCTTTCTGTTCAAGCGCCATCTAC”, the binding signal was 0.956 RPM ratio (pull-down/input).
With “GATGATTGTTCTCCCAGCTGATGAATTTGTTGTCTCGAGTAAACAAATTTTCCTAATCTTTCTGTTCAAGCGCCATCTAC” the binding signal was 2.42 RPM ratio (pull-down/input).
For “GATGATTGTTCTCCCAGCTGATGAATTTTCATATTCGAGTAAACAAATTTTCCTAATCTTTCTGTTCAAGCGCCATCTAC”, the binding signal was 1.06 RPM ratio (pull-down/input).
For “GATGATTGTTCTCCCAGCTGATGAATTGACTAAGTCGAGTAAACAAATTTTCCTAATCTTTCTGTTCAAGCGCCATCTAC”, the binding signal was 1.03 RPM ratio (pull-down/input).
In the case of “GATGATTGTTCTCCCAGCTGATGAATTGCGCCATTCGAGTAAACAAATTTTCCTAATCTTTCTGTTCAAGCGCCATCTAC”, the binding signal is reported as 1.14 RPM ratio (pull-down/input).
For “GATGATTGTTCTCCCAGCTGATGAATTCGTCTTGTCGAGTAAACAAATTTTCCTAATCTTTCTGTTCAAGCGCCATCTAC”, the binding signal was 0.827 RPM ratio (pull-down/input).
